Bioassay records deposited in PubChem by Broad Institute.
Not all results are given here.
aSyn 5UTR act: Activators via SNCA 5'UTR binding, MLPCN | activity score, % (tested at 7.5 µM), hits read low | alpha-synuclein 5'UTR reporter, activators screen | hit rate 7.1% among 300,000; in the data active = activity score below about -60%
* marks the source's active call; other numbers are inactive results.

SMILES	aSyn 5UTR act
CC(=O)Nc1cccc(C(=O)OCC(=O)N2CCC(c3ccccc3)=N2)c1	-89*
CCCCCCCCSc1nnc(-c2ccc(OC)cc2)o1	111
O=C(CNC(=O)c1ccc(Br)cc1)c1ccccc1	-94*
CNC(=S)N1CCN(c2nc3ccccc3s2)CC1	-75*
COc1ccc(-c2noc(-c3ccc4c(c3)OCO4)n2)cc1	-72*
O=C(Nc1ccc2nsnc2c1)N1CCCCCC1	-98*
Cc1ccc(C(=O)Nc2ccc3c(c2)nc(CCNC(=O)c2ccco2)n3C)cc1	-104*
COc1ccccc1-n1cnc(N)c1C(=O)c1ccccc1	-153*
Cc1nc(-c2ccc(NC(=O)c3ccc(Br)o3)cc2)cs1	-175*
O=C(/C=C/Nc1cccc([N+](=O)[O-])c1)c1ccco1	-283*
Cc1ccc(NC(=O)c2ocnc2C)cc1Cl	-240*
CC(C)(C)c1nnc2sc(SCC(=O)c3ccc4c(c3)OCCO4)nn2c1=O	-156*
Nc1nc(Nc2ccccc2)nc(N2CCCC2)c1[N+](=O)[O-]	-81*
COc1ccccc1/C=C1\SC(=O)N(CCC(=O)NNC(=O)c2ccccc2Cl)C1=O	-74*
COc1ccc(N2Cc3ccccc3/C2=N\C(=O)Nc2ccccc2)cc1	-64*
COc1ccccc1OC(=O)Nc1ccc(Cl)cc1	-83*
Cc1cc(SCC(=O)c2ccccc2)nc(=O)[nH]1	-107*
CCOC(=O)/C=C/c1cnn(-c2ccccc2)c1	-113*
Cc1ccc(C)c(NC(=O)c2cc(-c3ccccc3O)n[nH]2)c1	-198*
O=[N+]([O-])c1cccn2cc(-c3ccc(Br)cc3)nc12	-315*
COc1cc(/C=N/Nc2nc3ccccc3o2)cc(OC)c1O	-86*
Cc1ccc(NC(=O)c2c(C(F)(F)F)nn(C)c2SCc2cccc(C(F)(F)F)c2)cc1C	-102*
CC(=O)Nc1cccc(Oc2ccc(-c3noc(C)n3)cc2)c1	-194*
COc1ccc(NC(=O)c2cnc3sccn3c2=O)cc1	-133*
CCc1nnc(NC(=S)Nc2ccccc2)s1	-124*
SMILES	aSyn 5UTR act
CCOC(=O)CC1COCCN1C(=O)c1ccc2oc(Cc3ccccc3)nc2c1 (centres undefined)	-132*
CCOC(=O)C(=CNc1ccc(C(F)(F)F)cc1Cl)C(=O)OCC	-97*
C/C(=N\NC(=O)c1c(Cl)cnn1C)c1cccc(NC(=O)c2ccc(C)cc2)c1	-72*
COc1ccccc1N1C(=O)S/C(=C\c2ccc(C)s2)C1=O	-135*
Cc1ccc(OCC(=O)Nc2ccccc2F)cc1	-72*
O=C(N/N=C/c1ccccn1)c1c[nH]c2ccccc12	-79*
COc1ccc(CCn2c(=N)c(C(=O)N3CCN(C)CC3)cc3c(=O)n4ccccc4nc32)cc1	-65*
CC(=O)c1sc(N/N=C\c2ccc(N(C)C)cc2)nc1C	-135*
O=C(CSc1ccc(-c2ccccn2)nn1)N1CCCCC1	-66*
CCn1cc(Br)c(C(=O)Nc2cccc(Cl)c2)n1	-93*
Cc1ccc(-c2csc(-c3c[nH]c4ccccc34)n2)c(C)c1	-92*
CCCCNc1cnn(-c2ccccc2)c(=O)c1Cl	-74*
Cc1ccc(C(=O)N/N=C2\CCc3ccccc32)c(C)c1	-139*
Cc1cccc(Cn2c(O)c(N=NC(=S)Nc3ccccc3F)c3ccccc32)c1	61
Cc1ccc2oc(-c3cccc(NC(=O)c4ccccn4)c3)nc2c1	-96*
CCOc1ccccc1NC(=O)c1cccc(NC(=O)c2ccco2)c1	-185*
CCOC(=O)Cc1csc(NC(=O)c2c(O)c3ccccc3n(CC(C)C)c2=O)n1	75
Fc1ccc(CSc2nc3ccccc3[nH]2)cc1	-155*
CCC(C)c1ccc(NC(=O)C2CC3CCC2C3)cc1 (centres undefined)	-99*
O=c1c2ccccc2oc2ccc(NCCCN3CCOCC3)cc12	-108*
CCCCOC(=O)CSc1nc2c(cc1C#N)C(=O)CC(C)(C)C2	-133*
Cc1cccc(C)c1OCC(O)CN(Cc1ccccc1O)C1CCCCC1 (centres undefined)	62
COc1cccc(NC(=O)Nc2ccc(Br)cn2)c1	-192*
O=C(Nc1cccnc1)Nc1ccc(Br)cc1Cl	-68*
CCCCOc1ccc(NC(=O)C(=O)NCCCn2ccnc2)cc1	66
SMILES	aSyn 5UTR act
CCOc1cc(/C=C/c2nc3ccccc3c(=O)[nH]2)ccc1O	-133*
N=c1oc2cc(O)ccc2cc1C(=O)Nc1ccc(Br)cc1	-172*
O=C(CC(SCCO)c1ccc2c(c1)OCO2)c1cccs1 (centres undefined)	-193*
CN(C)S(=O)(=O)c1cccc(C(=O)Nc2ccc3c(c2)CCC3)c1	-115*
Cc1ccc(-n2nnc(-c3cccnc3)n2)cc1	-117*
Clc1cccc(-c2nc(-c3ccccn3)no2)c1	93
CC1=C(CC(=O)c2ccc(Cl)cc2)C(=O)c2ccccc2C1=O	-70*
Oc1ccc(C2C(c3ccccc3)=NN=C(c3ccc(Cl)cc3)N2O)c(O)c1 (centres undefined)	-72*
O=C(/C=C\c1ccco1)Nc1cc([N+](=O)[O-])ccc1F	97
CSc1ccc(CNC(=O)Cc2ccc(NC(=O)C3=C(C)OCCS3)cc2)cc1	-153*
CCCOC(=O)Nc1nc2ccccc2o1	-99*
COC1=C(Nc2ccccc2)C(=O)c2ccccc2C1=O	-73*
O=[N+]([O-])c1cc(C=Nc2ccc3ccccc3c2)ccc1Br	-119*
Nc1nc(-c2ccc(Cl)cc2)nnc1-c1ccc(Br)cc1	-178*
CC1CCN(C(=O)c2cc3ccccc3o2)CC1	-131*
COc1cc2cc3c(N)c(C(=O)NCc4ccco4)sc3nc2cc1OC	-284*
COc1ccc(OC)c(/C=C/C(=O)NC2=NCCS2)c1	-71*
C/C(=N\NC(=O)c1ccccc1)c1nc2ccccc2n1C	62
Cc1cc2oc(=O)cc(CN3CCC(C)CC3)c2cc1C	-82*
O=C(CSc1ncccc1-c1nc2ccccc2[nH]1)Nc1ccc2c(c1)OCCO2	-71*
CC(Sc1ccccn1)C(=O)Nc1ccccc1 (centres undefined)	-208*
CCCCCCCCOC(=O)c1c(CSC(=N)N)n(C)c2cc(Br)c(OC(C)=O)cc12	41
COc1ccc(NC(=O)c2ccco2)c(OC)c1	-128*
CSc1ccc2c(c1)N(CCC1CCCCN1C)c1ccccc1S2 (centres undefined)	110
Cc1ccc(C(=O)Nc2cccc(C(F)(F)F)c2)cc1NC(=O)c1ccno1	95
SMILES	aSyn 5UTR act
NC(=O)CC1C(=O)N(c2ccccc2)C(=S)N1NC(=O)c1ccccc1 (centres undefined)	-73*
O=C(N/N=C/c1ccsc1)c1c[nH]c2ccccc12	-126*
O=c1[nH]c(CN2CCN(C/C=C/c3ccccc3)CC2)nc2ccccc12	-72*
Cc1ccc2nc(-c3ccc(NC(=O)CN4C(=O)c5ccccc5C4=O)cc3)sc2c1	-200*
O=C(NNC(=O)c1ccccc1O)c1ccc(Br)cc1	-116*
C=CCn1cccc(C(=O)Nc2ccc(F)cc2)c1=O	-101*
Cc1ccc(-c2nc3ncccc3o2)cc1NC(=O)c1ccc([N+](=O)[O-])o1	-511*
COc1ccc(-c2nc3n(c2C)Cc2ccccc2-3)cc1	-129*
O=[N+]([O-])c1cccc(/C=C/c2nc3ccc([N+](=O)[O-])cc3[nH]2)c1	-152*
O=C(CCl)NCCN1C(=O)S/C(=C\c2cccnc2)C1=O	-99*
O=c1[nH]c(-c2ccco2)nc2sc3c(c12)CCCC3	-125*
OCCOc1ccc(C2=NCCO2)cc1	-72*
CC(=O)c1ccc(OCc2cc(C(=O)N3CC[C@@H]4CCCC[C@H]4C3)no2)cc1	-126*
